Screening data as filed in PubChem.
GLP1R ag = GLP-1 receptor (human) agonism. AID 624172. HEK293 GLP-1R CRE-luciferase, luminescence, 4-6 h; cells express a hypersensitive GLP-1R form. P43220. Potency, µM (titrated, usually from 45.6 µM), without a hit: at the top dose activation, actives largely listed as activators. actives 0.007% (n = 380,000); further: % of control where 0% means no effect
GLP-1R inv ag = inverse agonists of human GLP-1 receptor | P43220 | Potency, µM (titrated, usually from 38.3 µM), without a hit: at the top dose activity change, negative = inhibition, most hits filed as inhibitors | actives 1.6% (n = 410,000) | HEK293 GLP-1R CRE-luciferase, luminescence, 24 h; GLP-1R form is constitutively active; further: on the % scale 0 is the no-effect control and ±100 the full control effect; nearly all actives have a fitted effect of over 55% in size
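Cells are plated, allowed 12 hours at 37 deg C, then treated with compounds for 24 hr before luciferase detection reagent is added and luminescence is read after 12 min at room temperature. The HEK293 line carries constitutively active GLP-1R with a cAMP-responsive reporter.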
GLS inhibitor = blocks human kidney-isoform glutaminase activity; GLS enzymatic activity, qHTS titration; actives 0.21% (n = 410,000); O94925; AID 624170; Potency, µM (top dose mostly 45.5 µM), inactives show top-dose activity change, negative = inhibition, most hits filed as inhibitors; further: on the % scale 0 is the no-effect control and ±100 the full control effect
Target sequence (O94925 whole entry, looked up, canonical isoform): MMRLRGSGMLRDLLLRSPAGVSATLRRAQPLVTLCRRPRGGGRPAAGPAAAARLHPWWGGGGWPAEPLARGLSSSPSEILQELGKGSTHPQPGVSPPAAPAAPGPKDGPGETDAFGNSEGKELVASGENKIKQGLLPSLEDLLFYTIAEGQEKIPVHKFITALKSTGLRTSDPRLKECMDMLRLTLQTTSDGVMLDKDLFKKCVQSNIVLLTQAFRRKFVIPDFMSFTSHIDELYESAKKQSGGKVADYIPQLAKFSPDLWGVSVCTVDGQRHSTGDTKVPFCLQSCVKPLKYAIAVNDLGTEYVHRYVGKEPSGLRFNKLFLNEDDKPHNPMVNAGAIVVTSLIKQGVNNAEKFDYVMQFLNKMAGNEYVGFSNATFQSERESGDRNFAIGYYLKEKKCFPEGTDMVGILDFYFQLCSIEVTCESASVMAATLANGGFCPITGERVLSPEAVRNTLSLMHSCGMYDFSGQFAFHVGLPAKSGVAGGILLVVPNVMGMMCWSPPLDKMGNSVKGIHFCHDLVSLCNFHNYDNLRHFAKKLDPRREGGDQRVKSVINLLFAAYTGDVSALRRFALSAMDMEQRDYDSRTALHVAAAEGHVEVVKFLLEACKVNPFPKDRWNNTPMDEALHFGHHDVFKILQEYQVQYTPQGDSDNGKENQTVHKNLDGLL
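Read-out is an Amplex red fluorescence increase coupled through glutamate oxidase and HRP, measured before and after 30 min room-temperature incubation. hKGA is in 45 mM KH2PO4 (pH 8.2) with 0.02% Tween-20; glutamine added as 1mM solution.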
12-LOX inh = inhibitors of human 12S-lipoxygenase ALOX12 | Potency, µM (titrated, usually from 108 µM), without a hit: at the top dose activity change, negative = inhibition, usual class: inhibitors | P18054 | actives 1.1% (n = 580,000) | purified 12hLO, xylenol orange hydroperoxide absorbance; further: on the % scale 0 is the no-effect control and ±100 the full control effect
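Purified human 12hLO (150 nM final) in 25 mM Hepes, 0.01% Triton X-100, pH 7.0 was preincubated 15 min at room temperature with compound. Then 40 uM arachidonic acid was added, 30 min. Hydroperoxide was read by Fe-XO absorbance ratio 573/405 nm.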
PTHR1 agonist = PTHR1 (human) receptor agonism. Potency, µM (series often up to 115 µM), for the others: at the top dose activation, usual class: activators. Q03431. AID 743266. actives 0.075% (n = 410,000). HEK293 GP2 PTHR1 cells, GloSensor cAMP luminescence, 1 h; further: nearly all actives have a fitted effect of over 55% in size
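HEK-293-derived GP2 cells expressing PTHR1 and a GloSensor cAMP reporter, 3,000/well, plated overnight, given luciferin plus IBMX (each 0.5 mM as added) for 1 h at 37 °C, then compound for 1 h at 37 °C. Luminescence was read after 15 min at room temperature.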
GRP78 ERSR act = ER stress response induction in glioma; U87-MG GRP78 promoter luciferase reporter, 16 h; Potency, µM, for the others: at the top dose activation, usual class: activators; actives 0.02% (n = 420,000); further: series mostly up to about 76 µM; % of control where 0% means no effect; nearly all actives have a fitted effect of over 35% in size
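Stably transfected U87-MG human glioma cells carrying a GRP78-based luminescent sensor were seeded at 1000 cells/well, pin-dosed with compounds and incubated 16 h. Luciferase reagent was then added, and end-point luminescence was read after 10 min at room temperature.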
Numbers without * were called inactive; i = inactive; ? = inconclusive; . = no result given; [ ] = dose if it differs, or a comment. The list is not random: actives were taken first. Their share in the collection is about 2.3%. The call rests on the fitted dose curve; in most records, active means well fitted curve in the direction sought with a large enough effect; inconclusive means small, poorly fitted or top-dose-only effect, or another doubt; inactive means no such curve, though single readings can be large; an effect the other way counts as inactive or inconclusive. Potency means the concentration at half of the fitted maximal effect.

SMILES	GLP1R ag	GLP-1R inv ag	GLS inhibitor	12-LOX inh	PTHR1 agonist	GRP78 ERSR act
O=C1Nc2ccc([N+](=O)[O-])cc2OC1CCN1CCN(c2ccccc2)CC1 (stereo unspecified)	0%	11µM*	-1%	-25%	-51%	-7%
COc1ccc(/C=C/C(=O)C2C(=O)C=C(C)OC2=O)cc1O (stereo unspecified)	6%	11%	7.1µM*	?	-80%	4%
Cn1cc(C(=O)NCCNS(=O)(=O)c2ccccc2)c2ccccc21	.	.	.	18%	.	.
COc1cc(/C=N/NS(=O)(=O)c2ccc(C)cc2)ccc1OCc1cccc(C(=O)O)c1	-3%	3.2µM*	23%	-8%	-33%	-15%
Cc1cccc(-n2ncc3c(NC(C)C)ncnc32)c1	4%	?	2%	-6%	-12%	-7%
Cc1ccc(Sc2ncccc2COC(=O)Nc2c(C)cccc2C)cc1	-1%	7.9µM*	-3%	12%	-68%	1%
CC1=C(C(=O)OC(C)C)C(c2ccc(C)cc2)CC(=O)N1Cc1cccc(C#N)c1 (stereo unspecified)	.	.	.	4%	.	.
Nc1ccc(-c2nc3cc(N)ccc3s2)cc1	-21%	?	4%	6%	-39%	-9%
COc1ccc(N(CC(=O)NCc2ccccc2)S(=O)(=O)c2c(C)noc2C)cc1	17%	1%	0%	0%	16%[57.5 µM]	-4%
Oc1ccc(/C=N/Nc2ccnc3cc(Cl)ccc23)cc1O	0%	-24%	8%	?	-1%	-15%
CCNc1ncc2nc(-c3cc(F)cc(F)c3)c(=O)n(CCc3ccccc3)c2n1	.	.	.	11µM*	.	-4%
COc1ccc(-c2ccc(C)cc2)cc1[C@H]1[C@@H]2C=CCC[C@@]2(C)C(=O)N1Cc1ccccc1	5%	10µM*	8%	-26%	-36%	-2%
CC1CCCN(CCCNC(=O)c2cc3c(s2)-c2ccccc2OC3)C1 (stereo unspecified)	16%	8.9µM*	-7%	-16%	-3%	-2%
CC(C)c1cccc(C(C)C)c1OC(=O)[C@H]1OC(c2ccc(Br)cc2)=C[C@@H]1c1ccc(Br)cc1	-2%	13µM*	-5%	-12%	-86%	-5%
CCOc1ccccc1C(=O)N(Cc1cccs1)c1ccc(Cl)cc1	.	13µM*	0%	0%	-28%	-2%
CCOC(=O)C1CCC(CNC(=O)N2CCCC2c2ccc(OC)cc2)CC1 (stereo unspecified)	.	.	.	1%	.	.
CC(C)(C)c1cc(C(=O)NC2CC2)n(Cc2ccc(F)cc2)n1	10%	?	7%	0%	-15%	-3%
CCOc1ccc2c(c1)c(N=NC(N)=S)c(O)n2C	-2%	-1%	3%	5µM*	-6%	2%
O=C(CSc1nc(Nc2ccccc2)nc(N2CCOCC2)n1)Nc1cccc([N+](=O)[O-])c1	7%	11µM*	0%	.	-23%	-2%
COC(=O)C1C(=O)C2=C(CC1C)NC(C)=C(C(=O)OCCOc1ccccc1)C2c1ccc(C)o1 (stereo unspecified)	10%	11µM*	-6%	8%	i	-6%
COc1cn(-c2ccccc2)nc1C(=O)OCC(=O)NC1CCCC1	.	.	.	-21%	.	.
O=C(NC1CC1)[C@@H]1CN(Cc2cc(F)c(F)cc2F)C[C@H]1CO	.	.	.	30%	.	.
COc1ccc(-c2cc(C(F)(F)F)nc(NCCc3ccccc3)n2)cc1OC	2%	19%	-10%	-22%	-5%	-3%
Cc1c(C(=O)N2c3ccccc3Sc3ccccc32)cccc1[N+](=O)[O-]	2%	1.8µM*	-29%	7%	i	0%
CC(=O)c1cccc(Oc2cc(NN3CCCCC3)c([N+](=O)[O-])cc2[N+](=O)[O-])c1	18%	10µM*	13%	-4%	-24%	-4%
SMILES	GLP1R ag	GLP-1R inv ag	GLS inhibitor	12-LOX inh	PTHR1 agonist	GRP78 ERSR act
CC(C)c1nc(N2CCN(C(=O)c3ccco3)CC2)c(C#N)c2c1COC(C)(C)C2	18%	?	6%	-13%	-26%	-10%
CCCCCCCCCCCCCCCC[N+](C)(C)CCl	-27%	3.5µM*	-7%	?	-39%	-14%
CCc1ccc(CNC(=O)c2cc3cc(C)ccc3[nH]2)cc1	.	.	.	35µM*	.	.
O=C(O)c1c2c(nc3ccc(S(=O)(=O)N4CCC(C(=O)NCc5ccc(Cl)cc5)CC4)cc13)CCCC2	-4%	1%	0%	25µM*	-10%	-7%
Oc1ccc2ccccc2c1CNc1ccccn1	6%	-22%	-2%	35µM*	-22%	-4%
O=C(O)c1ccc(N2CC3CC(C2)c2cccc(=O)n2C3)c(NC(=S)Nc2ccc(Br)cc2)c1 (stereo unspecified)	0%	?	4%	40µM*	-9%	0%
CCOc1cccc(C(=O)N(Cc2c(F)cccc2Cl)c2ccccn2)c1	.	.	.	33%	.	.
Fc1ccc(CN2CCc3nc(N4CCN(c5ccccc5F)CC4)ncc3C2)c(F)c1	.	-1%	3%	-19%	-23%	-6%
O=C(NCCc1ccccc1)Nc1ccc(CN2CCOC2=O)cc1	.	.	.	28%	.	.
COc1ccc(CCCc2nnc(SCC(=O)Nc3cccc(C)c3)o2)cc1C	.	-4%	-8%	?	-41%	-1%
CC(C)(C)NC(=S)NC(=O)C12CC3CCC(CC(C3)C1)C2	-2%	-4%	9%	22µM*	i	-1%
CC(c1ccccc1)N(C)S(=O)(=O)c1cccc2nsnc12 (stereo unspecified)	.	.	.	-5%	.	.
O=C(NCC(F)(F)F)c1ccccc1Oc1ccccc1	.	.	.	-10%	.	.
COC(=O)CNC(c1ccccc1)c1cc(Br)ccc1NC(=O)CCN1CCOCC1 (stereo unspecified)	-3%	?	24%	40µM*	i	-11%
O=S(=O)(c1ccccc1)N1CCN(C(c2ccccc2)c2ccc(OC(F)(F)F)cc2)CC1 (stereo unspecified)	0%	10µM*	-3%	0%	-36%	-3%
Cc1ccc(CN(C(=O)c2cc(=O)c3cc(Cl)c(C)cc3o2)c2ccccn2)o1	.	.	.	25µM*	.	.
CCOC(=O)c1ccc(-c2ccc(/C=C(\C#N)C(=O)N3CCOCC3)o2)cc1	.	.	.	-3%	.	.
COc1ccccc1NS(=O)(=O)c1ccc(N/N=C/c2ccccc2OCC(=O)O)c([N+](=O)[O-])c1	3%	20%	14%	?	i	-4%
COCCCN1C(=O)C(=O)/C(=C(/O)c2ccc(OC)cc2)C1c1cccc(OC)c1 (stereo unspecified)	-16%	5%	4%	-13%	-6%[57.5 µM]	-2%
CCCn1c(=S)[nH]c2cc(C(=O)N3CCN(C(=O)OCC)CC3)ccc2c1=O	13%	-3%	-15%	0%	-8%	-5%
Cc1ccc(-c2cc(C(=O)N3CCOCC3)no2)cc1	-6%	3.2µM*	-7%	-4%	-41%	-15%
O=C(NCCN1CCC(n2c(=O)[nH]c3ccccc32)CC1)c1cc(F)cc(F)c1	-2%	?	4%	?	-10%	.
CCC1c2ccsc2CCN1C(=O)/C=C/c1sccc1C (stereo unspecified)	.	.	.	15%	.	.
Cc1cc2ccccc2n1CC(=O)NCCCCCC(=O)O	.	.	.	-4%	.	.
Cc1c(C(=O)NCCSCc2c(F)cccc2Cl)cnn1-c1ccc(Cl)cc1	17%	10µM*	13%	0%	-29%	-2%
